According to the supplement of paper PMC10849652:
The full data set covers some 8,800 targets. This sample favours those with a hit. About 0.5% of all pairs of compound and target were hits. A number with no mark means an inactive call.

How the values were obtained:
Assay in all cases: log2 fold change, soluble protein after heating vs DMSO (PISA); higher = thermal stabilisation; K562 lysate, 10 uM; active = over 0.2 and 3.5 SD of the protein, either way, in both replicates (recomputed)
[1] = compound: CCCS(=O)(=O)Nc1ccc(F)c(C(=O)c2c[nH]c3ncc(-c4ccc(Cl)cc4)cc23)c1F [vemurafenib]
Summary of the method: (§1)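 Values give the log-two fold change in thermal stability against solvent controls, from duplicates. Crude K562 extract at 1 mg/mL protein, made by dounce homogenisation in PBS pH 7.4 with 1 mM MgCl2, was treated with 10 μM compound for 30 min. After 3 min heating across 48°C-58°C, aliquots were pooled, adjusted to 0.5% NP-40 at 4°C and centrifuged at 21,000xg for 90 min. The supernatant was measured by TMTpro 16plex LC-MS/MS with channel sums equalised.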

[2] = compound: CCCS(=O)(=O)Nc1ccc(F)c(C(=O)c2c[nH]c3ncc(Cl)cc23)c1F
Summary of the method: as §1

[3] = compound: CCN(CCCOc1ccc2c(Nc3cc(CC(=O)Nc4cccc(F)c4)[nH]n3)ncnc2c1)CCOP(=O)(O)O [barasertib]
Summary of the method: as §1

[4] = compound: CC[C@@H]1C(=O)N(C)c2cnc(Nc3ccc(C(=O)NC4CCN(C)CC4)cc3OC)nc2N1C1CCCC1
Summary of the method: as §1

[5] = compound: CC[C@@H]1C(=O)N(C)c2cnc(Nc3ccc(C(=O)N[C@H]4CC[C@H](N5CCN(CC6CC6)CC5)CC4)cc3OC)nc2N1C(C)C [volasertib]
Summary of the method: as §1

[6] = compound: CCn1c(C(=O)N(C2CC2)C2CC2)cc2c3c(ncn3C)c(Nc3cc(C)n(C)n3)nc21
Summary of the method: as §1

[7] = compound: CCn1cc(-c2ccnc3[nH]c(-c4cccc(CN(C)C)c4)cc23)c(-c2ccc(NC(=O)N(C)C)cc2)n1
Summary of the method: as §1

[8] = compound: CN1CCC(CNc2ccc3ncc(-c4cccc(OC(F)(F)F)c4)n3n2)CC1
Summary of the method: as §1

[9] = compound: CN1CCN(CCOc2cc(OC3CCOCC3)c3c(Nc4c(Cl)ccc5c4OCO5)ncnc3c2)CC1 [saracatinib]
Summary of the method: as §1

[10] = compound: CN1CCN(c2nc(C3=C(c4c[nH]c5ccccc45)C(=O)NC3=O)c3ccccc3n2)CC1 [sotrastaurin]
Summary of the method: as §1

[11] = compound: CN1CC[C@H](c2c(O)cc(O)c3c(=O)cc(-c4ccccc4Cl)oc23)[C@H](O)C1 [alvocidib]
Summary of the method: as §1

[12] = compound: CN1CCc2c(c3ccccc3n2Cc2ccc(C(=O)NO)cc2)C1 [Tubastatin A]
Summary of the method: as §1

[13] = compound: CNC(=O)C1=CC=CC=C1NC2=NC(=NC=C2Cl)NC3=C(C=C(C=C3)N4CCOCC4)OC
Summary of the method: as §1

[14] = compound: CNC(=O)c1ccc(Nc2ncc(C(F)(F)F)c(NCc3nccnc3N(C)S(C)(=O)=O)n2)cc1 [defactinib]
Summary of the method: as §1

[15] = compound: CNc1nc(-c2ccc3c(N)n[nH]c3c2)cc(N2C[C@@H](C(=O)NC3CCCCC3)CC[C@H]2C)n1
Summary of the method: as §1

[16] = compound: COC(=O)N[C@@H](C)CNc1nccc(-c2cn(C(C)C)nc2-c2cc(Cl)cc(NS(C)(=O)=O)c2F)n1 [encorafenib]
Summary of the method: as §1

[17] = compound: COC(=O)[C@H](CCSC)NC(=O)C1=C(C=C(C=C1)NC[C@H](CS)N)C2=CC=CC=C2
Summary of the method: as §1

[18] = compound: COc1cc(Nc2ncc3c(n2)-c2ccc(Cl)cc2C(c2c(F)cccc2OC)=NC3)ccc1C(=O)O [alisertib]
Summary of the method: as §1

[19] = compound: COc1cc2nc(-c3cc(F)ccc3O)nc(N[C@@H]3CNC[C@H]3C(C)(C)O)c2cc1OC
Summary of the method: as §1

[20] = compound: COc1cc2ncnc(Nc3ccc(F)c(Cl)c3)c2cc1OCCCN1CCOCC1 [gefitinib]
Summary of the method: as §1

Chain of UniProt P61960 (P61960 whole entry, looked up): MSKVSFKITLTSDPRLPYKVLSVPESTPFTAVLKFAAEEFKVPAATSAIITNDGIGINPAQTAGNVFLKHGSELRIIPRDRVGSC
Chain of UniProt Q6YHU6 (Q6YHU6 whole entry, looked up): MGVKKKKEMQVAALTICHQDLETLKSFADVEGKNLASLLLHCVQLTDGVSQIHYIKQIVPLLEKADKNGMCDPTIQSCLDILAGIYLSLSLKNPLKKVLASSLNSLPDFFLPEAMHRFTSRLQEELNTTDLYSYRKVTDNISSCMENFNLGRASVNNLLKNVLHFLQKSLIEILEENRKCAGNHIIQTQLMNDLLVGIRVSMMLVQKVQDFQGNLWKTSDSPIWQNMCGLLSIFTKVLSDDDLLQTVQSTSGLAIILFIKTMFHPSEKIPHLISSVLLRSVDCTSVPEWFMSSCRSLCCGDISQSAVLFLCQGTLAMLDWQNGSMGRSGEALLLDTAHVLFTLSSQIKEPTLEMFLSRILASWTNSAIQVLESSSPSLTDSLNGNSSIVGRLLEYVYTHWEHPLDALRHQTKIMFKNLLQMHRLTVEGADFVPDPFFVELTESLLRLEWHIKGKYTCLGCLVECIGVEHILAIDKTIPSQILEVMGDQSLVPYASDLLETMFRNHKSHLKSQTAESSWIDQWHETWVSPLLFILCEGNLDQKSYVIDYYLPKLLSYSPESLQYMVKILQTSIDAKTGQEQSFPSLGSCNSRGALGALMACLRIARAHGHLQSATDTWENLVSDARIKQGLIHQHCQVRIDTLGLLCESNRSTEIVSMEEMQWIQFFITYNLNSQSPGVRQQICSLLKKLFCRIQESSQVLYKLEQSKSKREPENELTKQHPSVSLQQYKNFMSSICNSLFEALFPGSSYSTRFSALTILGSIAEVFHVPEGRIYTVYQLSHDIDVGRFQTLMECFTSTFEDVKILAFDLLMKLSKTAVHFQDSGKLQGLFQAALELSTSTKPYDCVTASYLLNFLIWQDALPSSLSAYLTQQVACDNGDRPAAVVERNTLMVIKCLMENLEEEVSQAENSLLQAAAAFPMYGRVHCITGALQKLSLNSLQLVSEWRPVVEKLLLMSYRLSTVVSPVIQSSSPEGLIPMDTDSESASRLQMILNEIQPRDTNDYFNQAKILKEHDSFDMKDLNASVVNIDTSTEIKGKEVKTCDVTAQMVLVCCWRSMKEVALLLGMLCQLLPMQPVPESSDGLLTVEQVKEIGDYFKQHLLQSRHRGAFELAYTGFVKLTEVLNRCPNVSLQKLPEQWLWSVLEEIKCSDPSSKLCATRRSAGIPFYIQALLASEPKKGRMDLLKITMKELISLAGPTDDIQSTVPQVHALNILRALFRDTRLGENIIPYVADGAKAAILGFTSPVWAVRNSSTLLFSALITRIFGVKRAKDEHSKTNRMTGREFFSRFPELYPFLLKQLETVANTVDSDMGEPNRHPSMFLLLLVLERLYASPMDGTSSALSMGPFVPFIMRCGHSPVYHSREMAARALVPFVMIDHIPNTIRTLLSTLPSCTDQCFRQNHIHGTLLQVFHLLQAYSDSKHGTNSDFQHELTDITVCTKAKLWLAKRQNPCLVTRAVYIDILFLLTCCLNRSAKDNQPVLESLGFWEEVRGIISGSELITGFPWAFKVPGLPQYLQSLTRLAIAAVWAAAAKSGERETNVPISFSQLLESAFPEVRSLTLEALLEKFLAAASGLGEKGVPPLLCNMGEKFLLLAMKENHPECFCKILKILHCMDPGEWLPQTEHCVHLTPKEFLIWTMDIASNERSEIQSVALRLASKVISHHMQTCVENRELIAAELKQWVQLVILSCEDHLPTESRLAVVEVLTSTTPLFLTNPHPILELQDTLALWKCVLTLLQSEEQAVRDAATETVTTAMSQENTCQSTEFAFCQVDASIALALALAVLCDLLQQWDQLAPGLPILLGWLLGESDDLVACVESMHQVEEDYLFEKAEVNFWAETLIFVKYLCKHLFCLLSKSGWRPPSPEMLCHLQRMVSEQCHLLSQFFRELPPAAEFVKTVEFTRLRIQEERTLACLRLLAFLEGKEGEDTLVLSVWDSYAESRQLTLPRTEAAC
Chain of UniProt P04183 (P04183 whole entry, looked up): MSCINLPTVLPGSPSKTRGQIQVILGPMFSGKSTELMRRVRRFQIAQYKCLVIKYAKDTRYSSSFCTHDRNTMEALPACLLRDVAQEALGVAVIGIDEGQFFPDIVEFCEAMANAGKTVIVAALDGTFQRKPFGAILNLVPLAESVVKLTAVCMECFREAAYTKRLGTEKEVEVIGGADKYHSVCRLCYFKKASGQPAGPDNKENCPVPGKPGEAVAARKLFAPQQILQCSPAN
Chain of UniProt Q13509 (Q13509 whole entry, looked up): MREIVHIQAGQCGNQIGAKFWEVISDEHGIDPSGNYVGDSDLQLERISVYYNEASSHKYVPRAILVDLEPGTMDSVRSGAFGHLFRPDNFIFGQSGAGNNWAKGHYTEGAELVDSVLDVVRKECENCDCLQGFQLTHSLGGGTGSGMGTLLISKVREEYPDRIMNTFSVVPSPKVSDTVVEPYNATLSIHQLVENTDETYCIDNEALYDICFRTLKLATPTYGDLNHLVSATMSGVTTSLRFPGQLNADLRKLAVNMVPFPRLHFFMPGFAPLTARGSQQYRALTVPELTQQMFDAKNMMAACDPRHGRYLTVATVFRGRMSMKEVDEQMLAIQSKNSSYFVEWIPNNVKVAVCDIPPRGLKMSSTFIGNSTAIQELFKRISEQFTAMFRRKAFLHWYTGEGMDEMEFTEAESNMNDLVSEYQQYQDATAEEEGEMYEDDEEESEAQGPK
Chain of UniProt P42167 (P42167 whole entry, looked up): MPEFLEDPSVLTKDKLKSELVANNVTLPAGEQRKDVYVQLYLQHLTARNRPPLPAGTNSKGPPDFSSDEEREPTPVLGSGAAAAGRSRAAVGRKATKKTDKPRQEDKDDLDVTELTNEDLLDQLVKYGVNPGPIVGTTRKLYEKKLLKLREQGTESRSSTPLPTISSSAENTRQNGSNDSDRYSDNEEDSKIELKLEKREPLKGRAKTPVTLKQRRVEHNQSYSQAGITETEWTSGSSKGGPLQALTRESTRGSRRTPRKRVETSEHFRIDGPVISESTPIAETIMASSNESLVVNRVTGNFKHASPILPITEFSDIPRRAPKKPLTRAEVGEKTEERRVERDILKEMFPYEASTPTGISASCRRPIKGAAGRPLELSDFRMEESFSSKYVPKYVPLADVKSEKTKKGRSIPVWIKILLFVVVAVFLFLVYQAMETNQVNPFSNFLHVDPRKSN
Chain of UniProt Q9NZ01 (Q9NZ01 whole entry, looked up): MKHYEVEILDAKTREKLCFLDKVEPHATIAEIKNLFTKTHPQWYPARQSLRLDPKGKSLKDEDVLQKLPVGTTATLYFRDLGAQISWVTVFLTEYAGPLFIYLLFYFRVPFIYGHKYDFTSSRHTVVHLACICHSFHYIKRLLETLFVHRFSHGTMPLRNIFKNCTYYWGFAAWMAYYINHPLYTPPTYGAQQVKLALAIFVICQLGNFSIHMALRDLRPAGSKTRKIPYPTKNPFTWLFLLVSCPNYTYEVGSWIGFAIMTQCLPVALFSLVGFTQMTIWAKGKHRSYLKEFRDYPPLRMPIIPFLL
Chain of UniProt Q9BUB7 (Q9BUB7 whole entry, looked up): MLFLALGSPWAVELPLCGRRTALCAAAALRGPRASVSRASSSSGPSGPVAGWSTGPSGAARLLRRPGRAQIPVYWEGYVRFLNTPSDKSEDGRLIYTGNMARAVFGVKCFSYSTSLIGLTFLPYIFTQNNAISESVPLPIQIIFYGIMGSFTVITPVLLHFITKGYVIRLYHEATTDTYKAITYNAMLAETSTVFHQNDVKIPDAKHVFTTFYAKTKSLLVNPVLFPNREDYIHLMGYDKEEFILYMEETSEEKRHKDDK
Chain of UniProt Q9Y4P3 (Q9Y4P3 whole entry, looked up): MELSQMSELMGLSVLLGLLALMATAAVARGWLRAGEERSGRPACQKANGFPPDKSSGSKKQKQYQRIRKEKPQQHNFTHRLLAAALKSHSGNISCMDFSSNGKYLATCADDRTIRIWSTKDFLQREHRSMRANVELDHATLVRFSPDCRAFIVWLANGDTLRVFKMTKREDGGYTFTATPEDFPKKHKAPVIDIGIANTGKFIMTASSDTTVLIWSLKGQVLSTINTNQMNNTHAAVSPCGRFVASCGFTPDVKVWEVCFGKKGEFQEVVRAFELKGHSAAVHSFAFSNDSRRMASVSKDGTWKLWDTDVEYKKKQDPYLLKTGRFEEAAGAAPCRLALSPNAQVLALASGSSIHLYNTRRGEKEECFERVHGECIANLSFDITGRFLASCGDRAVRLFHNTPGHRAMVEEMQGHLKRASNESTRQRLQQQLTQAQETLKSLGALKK

Row | Target | log2 fold change [1] | log2 fold change [2] | log2 fold change [3] | log2 fold change [4] | log2 fold change [5] | log2 fold change [6] | log2 fold change [7] | log2 fold change [8] | log2 fold change [9] | log2 fold change [10] | log2 fold change [11] | log2 fold change [12] | log2 fold change [13] | log2 fold change [14] | log2 fold change [15] | log2 fold change [16] | log2 fold change [17] | log2 fold change [18] | log2 fold change [19] | log2 fold change [20]
1 | UFM1 (UniProt P61960) | -0.249 | -0.035 | 0.039 | 0.044 | 0.047 | 0.014 | 0.491 | -0.338 | 0.016 | 0.028 | 0.253 | 0.102 | 0.037 | 0.136 | 0.088 | 0.023 | -0.076 | 0.038 | -0.08 | -0.116
2 | TBL2 (UniProt Q9Y4P3) | -0.016 | -0.013 | -0.015 | -0.029 | -0.034 | -0.045 | -0.029 | 0.022 | 0.027 | 0.001 | 0.018 | -0.007 | 0.023 | 0.039 | -0.003 | 0.057 | -0.036 | 0.008 | 0.055 | -0.018
3 | TK1 (UniProt P04183) | 0.022 | 0.013 | -0.007 | 0.009 | 0.031 | -0.008 | -0.124 | 0.104 | -0.002 | 0.002 | -0.051 | 0.004 | 0.006 | -0.011 | 0.032 | -0.018 | -0.025 | -0.002 | 0.017 | 0.013
4 | TUBB3 (UniProt Q13509) | -0.004 | 0.018 | -0.042 | -0.019 | -0.046 | 0.027 | -0.002 | 0.012 | 0.015 | 0.027 | -0.001 | -0.081 | 0.006 | 0.023 | -0.034 | -0.004 | 0.072 | 0.007 | 0.007 | -0.016
5 | THADA (UniProt Q6YHU6) | -0.006 | 0.007 | 0.038 | -0.028 | -0.037 | 0.019 | -0.029 | 0.02 | 0.029 | 0.037 | -0.002 | -0.165 | 0.008 | 0.014 | -0.013 | 0.022 | 0.031 | 0.01 | 0.012 | 0.001
6 | TMPO (UniProt P42167) | 0.063 | 0.008 | 0.003 | -0.01 | 0.013 | 0.022 | 0.033 | -0.033 | 0.014 | -0.014 | -0.007 | 0.018 | -0.034 | -0.015 | 0.029 | 0.035 | -0.163 | -0.026 | -0.025 | 0.027
7 | TMEM70 (UniProt Q9BUB7) | -0.016 | 0.029 | 0.063 | -0.072 | -0.004 | -0.027 | -0.378 (active) | 0.027 | 0.023 | 0.122 | -0.037 | -0.015 | -0.025 | -0.001 | -0.056 | 0.021 | -0.002 | 0.024 | -0.041 | -0.036
8 | TECR (UniProt Q9NZ01) | -0.003 | 0.054 | 0.082 | -0.02 | 0.001 | 0.032 | 0.014 | -0.247 | 0.045 | -0.034 | 0.05 | -0.015 | -0.046 | 0.052 | -0.008 | 0.068 | -0.104 | 0.053 | 0.048 | -0.008
